The values below come from PubChem BioAssay AID1347165 (National Center for Advancing Translational Sciences (NCATS), 2019).

In all, about 220,000 compounds went through this assay and about 5,700 (2.6%) were called active. Roughly 18% stayed inconclusive and do not appear here. The sample holds actives, similar compounds and a random draw of the others, so the mix is not that of the screen. Calls come from the whole dose curve; as a rule, active = well fitted inhibition curve with a large enough effect; inconclusive = small, poorly fitted or top-dose-only effect; inactive = no such curve, though single readings can be large or run the other way.
Potency is the fitted concentration of half-maximal effect.

In this assay the target is Lysine-specific demethylase 5B (Homo sapiens) (UniProt Q9UGL1). In words: Primary screen for KDM5B Histone Demethylases FDH-coupled qHTS. For activity change, negative = inhibition: 0% is about no effect. Note: nearly all actives have a fitted effect of over 70% in size. The following applies: FDH-coupled NADH fluorescence (FDH is formaldehyde dehydrogenase); series mostly up to 57.7 µM; activity change, negative = inhibition: at the top concentration. From the text: Assay Submitter (PI): Qin Yan, Ph.D. (Yale University) and Xiaodong Cheng, Ph.D. (MD Anderson) This project was funded as part of the NCI NEXT Program and Chemical Biology Consortium (CBC) The histone demethylases, KDM5A and KDM5B catalyze the demethylation of lysine 4 on histone H3 (H3K4me3/2). They are overexpressed in a variety of cancers and have been implicated in cancer cell growth, metastasis, drug resistance, and tumor growth. KDM5A is amplified and overexpressed in breast and gastric cancer; and is translocated in leukemia. While KDM5B is highly expressed in human mammary tumors and breast cancer cell lines, but not in normal adult breast tissue. Moreover, knockdown of KDM5B leads to upregulation of tumor suppressor genes, including BRCA1. The goal of this project is to employ qHTS to identify selective small molecule inhibitors of KDM5A/B demethylase activity to better understand the role of KDM5 in cancer and to develop novel therapies. We employed an FDH-coupled assay previously reported by Sakurai et al. to monitor in vitro KDM5 demethylase activity. Compounds showing dose response inhibition are re-acquired, validated, and tested for non-specific interference with the formaldehyde dehydrogenase (FDH) counterscreen. True inhibitors are validated using an AlphaLisa secondary screen, which employs an H3K4(me2-1)-specific antibody to monitor demethylation of a biotin-tagged H3K4(me3) peptide substrate. Inhibitors are profiled against KDM4A and KDM6A AlphaLisa counterscreens to determine level of demethylase specificity; and against the TruHits counterscreen to eliminate non-specific inhibitory activity on the AlphaLISA detection method. Selective inhibitors identified from the primary and secondary screening are tested in cells using immunofluorescence to monitor global H3K4 tri-methylation as a measure of KDM5A/B inhibition. Early Translation Branch (ETB) National Center for Advancing Translational Sciences (NCATS), Rockville, MD National Institute of Health (NIH), Bethesda, Maryland [1] Sakurai, M et al. A miniaturized screen for inhibitors of Jumonji histone demethylases. Mol Biosyst. 2010 Feb;6(2):357-64. doi: 10.1039/b912993f. Epub 2009 Oct 8.
Chain of Lysine-specific demethylase 5B (Homo sapiens) (Q9UGL1 whole entry, looked up): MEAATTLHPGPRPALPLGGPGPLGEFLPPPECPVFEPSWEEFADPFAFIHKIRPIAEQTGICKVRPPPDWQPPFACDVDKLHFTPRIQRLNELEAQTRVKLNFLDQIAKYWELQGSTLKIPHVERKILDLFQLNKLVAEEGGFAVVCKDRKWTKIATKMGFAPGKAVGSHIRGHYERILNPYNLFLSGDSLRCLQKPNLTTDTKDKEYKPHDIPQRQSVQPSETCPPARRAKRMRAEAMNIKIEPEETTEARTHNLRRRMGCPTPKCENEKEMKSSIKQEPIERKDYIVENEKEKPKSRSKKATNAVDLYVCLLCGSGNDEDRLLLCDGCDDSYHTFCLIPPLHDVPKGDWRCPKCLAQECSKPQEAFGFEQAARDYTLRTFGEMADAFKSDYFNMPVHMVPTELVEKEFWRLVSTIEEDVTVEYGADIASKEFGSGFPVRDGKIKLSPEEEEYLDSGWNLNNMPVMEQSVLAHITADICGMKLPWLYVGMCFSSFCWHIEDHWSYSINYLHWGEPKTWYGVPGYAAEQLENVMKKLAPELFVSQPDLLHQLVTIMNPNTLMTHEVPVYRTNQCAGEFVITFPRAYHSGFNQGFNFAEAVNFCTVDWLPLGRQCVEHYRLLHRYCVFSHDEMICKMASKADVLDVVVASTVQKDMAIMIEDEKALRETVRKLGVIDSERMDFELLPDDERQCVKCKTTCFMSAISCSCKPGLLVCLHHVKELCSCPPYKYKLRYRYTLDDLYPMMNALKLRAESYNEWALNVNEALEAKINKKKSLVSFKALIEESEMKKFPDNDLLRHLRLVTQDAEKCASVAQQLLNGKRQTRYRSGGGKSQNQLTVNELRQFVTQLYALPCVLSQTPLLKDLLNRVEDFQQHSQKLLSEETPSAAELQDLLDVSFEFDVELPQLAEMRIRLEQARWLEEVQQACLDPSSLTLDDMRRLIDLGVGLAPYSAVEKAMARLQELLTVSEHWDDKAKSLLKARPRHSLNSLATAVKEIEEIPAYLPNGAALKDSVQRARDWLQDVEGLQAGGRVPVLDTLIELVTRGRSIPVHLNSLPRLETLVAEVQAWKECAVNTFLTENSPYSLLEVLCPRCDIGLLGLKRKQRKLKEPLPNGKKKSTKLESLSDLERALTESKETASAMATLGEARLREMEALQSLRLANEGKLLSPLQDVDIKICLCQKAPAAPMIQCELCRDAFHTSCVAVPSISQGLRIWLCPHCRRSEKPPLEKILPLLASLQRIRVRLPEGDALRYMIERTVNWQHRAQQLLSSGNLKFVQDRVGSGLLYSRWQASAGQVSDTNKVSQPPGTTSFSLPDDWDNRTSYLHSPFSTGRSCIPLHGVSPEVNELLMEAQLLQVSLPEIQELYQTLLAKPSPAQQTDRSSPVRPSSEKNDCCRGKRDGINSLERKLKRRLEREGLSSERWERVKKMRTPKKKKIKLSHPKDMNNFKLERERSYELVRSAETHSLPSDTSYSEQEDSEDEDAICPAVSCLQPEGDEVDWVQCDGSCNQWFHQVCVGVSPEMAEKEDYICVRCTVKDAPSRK
Materials: 1536-well Black, solid bottom, medium binding assay plate is purchased from Greiner Bio-one. The enzymes (KDM5B) and substrate (H3K4me3/2) are provided by the principal investigators. The buffer for this assay is composed of 50mM HEPES at pH 7.5 with 0.01% Tween-20. FDH coupled Demethylase qHTS protocol: Three microliter enzyme mix (buffer + 200nM KDM5BDeltaAP final concentration) is dispensed into the assay plate using the BioRAPTR Flying Reagent Dispenser (FRD; […]). Compound (at various final concentration) and control solution is pin transferred to the assay plate using the Kalypsys 1536-pin tool apparatus. The assay plate is incubated for 10 min at room temperature followed by addition of 1uL substrate mix (buffer + 100uM ascorbic acid, 50uM ferrous ammonium sulfate, 12.5uM H3K4Me3, 25uM a-ketoglutarate, 0.25 mM NAD+, 0.25 U/mL formaldehyde dehydrogenase using the FRD yielding a total reaction volume of 4 uL. Initial fluorescence (Read1) is detected using the PerkinElmer ViewLux plate reader equipped with 340 nm excitation and 450 nm emission filters. The final fluorescence (Read2) signal is obtained after 30 min of room temperature incubation. Delta RFU is calculated (Read2 - Read1) and is used to generated dose response curves.
`CCn1cnnc1CC1CCN(C(=O)c2cc(-c3ccc(F)cc3)nc3ccccc23)CC1`: the Potency was 22.4 µM (active). As for `CSCCC(NC(=O)[C@@H](NC(=O)c1ccc(F)cc1)C(C)C)c1nnc2ccccn12` (stereo partly drawn), the “activity change, negative = inhibition” value is 1.26% (inactive). The same measure, in the same setting: to `CN(CCOc1ccccc1Cl)C(=O)c1cc2ccccc2oc1=O` belongs 5.68% (inactive). Same read-out and setting: the result for `COc1ccc(OC2CCN(C(C)=O)CC2)c(C(=O)NCc2snnc2C)c1` reads 5.6% (inactive); that for `Cc1cc(C(=O)NCCc2ccc(Cl)cc2)c(C)o1`, -33.8% (inactive). For `O=C(O)CCn1ncc2cc(OC3CCN(C(=O)C4CCCC4)CC3)ccc21`, the “activity change, negative = inhibition” value is -8.2% [at 86.2 µM] (inactive). On the same count and under the same terms, to `O=C(N[C@H]1CCOC[C@H]1C1CCOCC1)c1cccc2nccnc12` belongs -6.52% (inactive); to `COc1ccc(Cl)cc1NC(=O)N1CCC2(CC1)N=C(c1ccc(C)c(C)c1)C(=O)N2`, 6.31% (inactive); to `COc1ccccc1-n1nc(CC(N)=O)nc1C1CCCCn2nnnc21` (stereo not drawn), -0.916% (inactive). In the case of `Cn1cc(S(=O)(=O)N2CCC(C(=O)Nc3ccc(OC(F)F)c(Cl)c3)CC2)cc1C(N)=O`, the “activity change, negative = inhibition” value was 4.62% (inactive). On to `COc1ccc(OC)c(CC(C(=O)Nc2ccc(F)cc2)c2nn[nH]n2)c1` (stereo not drawn), for which the “activity change, negative = inhibition” value is -1.51% (inactive). Still for that read-out and setting: to `Cc1cc(OCC(=O)N2CCN(c3ncccn3)CC2)ccc1Cl` belongs -13.2% (inactive).

For `CN1CCC2(C1)CN(CC1CCOCC1)c1ccc(C(=O)NCCCn3ccnc3)cc12` (stereo not drawn), the Potency was 39.8 µM (active).

`CCc1noc(-c2cn(C3CCN(C(=O)c4ccc(Cl)cc4)C3)nn2)n1` (stereo not drawn): the “activity change, negative = inhibition” value was 1.84% (inactive). As for `CN(Cc1ccc(F)cc1)C(=O)Cn1nc(C(=O)O)c2ccccc2c1=O`, the “activity change, negative = inhibition” value is 3.35% (inactive). Same read-out and setting: the result for `Cc1ccc(OCC(O)Cn2cnc3sccc3c2=O)c(C)c1` (stereo not drawn) reads 11.8% (inactive). Same read-out and setting: to `COCc1cc(=O)n(CC(=O)NCc2ccc(C)cc2)c(N2CCOCC2)n1` belongs -28% (inactive). Regarding `O=C(Nc1c(-c2ccc(F)cc2)nc2ccccn12)c1cccc(F)c1`, the “activity change, negative = inhibition” value was -19.1% (inactive). On the same count and under the same terms, the result for `COc1cc(F)ccc1C(C)=O` reads 15.6% (inactive). On the same count and under the same terms, to `Cc1cc(C)cc(NC(=O)N(C)Cc2ccccc2)c1` belongs -9.55% (inactive). On the same count and under the same terms, to `CC(C)C(Nc1ccc([N+](=O)[O-])cn1)c1ccc(Cl)cc1` (stereo not drawn) belongs -3.31% (inactive). As to `O=C(c1ccc2cc[nH]c2c1)N1CCN(Cc2cnc[nH]2)CC(O)C1` (stereo not drawn), the Potency is 25.1 µM (active).

Take `CCOc1ccc(CC(=O)N[C@@H]2CN(c3ncccn3)C[C@H]2CN(C)C)cc1`: the Potency is 25.1 µM (active). For `O=[S+]([O-])(Nc1ccccc1)c1ccc2c(c1)OCCN(Cc1cccs1)C2`, the “activity change, negative = inhibition” value was -9.43% [at 86.2 µM] (inactive). Consider `COCc1nc2nccc(-c3ccccc3)n2n1`, for which the Potency is 31.6 µM (active).

In the case of `O=C(c1cc(-c2ccccc2)n[nH]1)N1CCN(c2ncccn2)CC1`, the “activity change, negative = inhibition” value was -21.9% (inactive). Turning to `Cc1cccc(C)c1NC(=O)CSc1nc2c(cc1C#N)CCCC2`, the “activity change, negative = inhibition” value is 16.6% (inactive). For `FC(F)(F)c1ccc(CCNC(=S)NC2CC2)cc1`, the “activity change, negative = inhibition” value was 12.5% (inactive). As to `C=CCN(C)C(=O)C[C@@H]1c2nc(NC(=O)c3ccc(C(C)(C)C)cc3)sc2C[C@@H]2[C@](C)(CO)[C@H](O)CC[C@]21C`, the Potency was 31.6 µM (active).

Turning to `Cn1ccnc1C(=O)N1CCC2(CC1)CN(c1ncccn1)CC2CO` (stereo not drawn), the Potency is 22.4 µM (active). For `CCCn1cnc2c1CN(S(=O)(=O)Cc1ccccc1)[C@H](C(=O)OC)C2`, the Potency is 39.8 µM (active). For the molecule `COc1ccc(OC)c2[nH]c(C(=O)NCC(=O)Nc3nc(C)cs3)cc12`, the “activity change, negative = inhibition” value was 29.2% (inactive). The same measure, in the same setting: to `COc1ccc(S(=O)(=O)NCCc2noc(-c3ccncc3)n2)cc1` belongs 13.7% (inactive). The same measure, in the same setting: to `Cc1ccc(Nc2n[nH]nc2C(=O)Nc2ccc(C)cc2Cl)cc1` belongs 9.14% (inactive); to `Cc1nnc(CSc2nnc(Nc3cccc(C)c3C)s2)o1`, 12.9% (inactive); to `NC(=O)c1ccc(CN(Cc2cccs2)C2CC2)cc1`, -16.1% (inactive). Regarding `O=c1[nH]c(-c2ccncc2)nc2c1CCN(S(=O)(=O)N1CCCC1)C2`, the “activity change, negative = inhibition” value was 2.21% (inactive). For `CC(C)NC(=O)Cc1cccs1`, the “activity change, negative = inhibition” value is 18% (inactive). Consider `Cc1cn2nc(C(=O)NCc3cccs3)cc2c(N2CCCC2)n1`, for which the “activity change, negative = inhibition” value is -2110% (inactive). Turning to `CSc1ccc(/C=N/Nc2c(Cl)cc(Cl)cc2Cl)cc1`, the “activity change, negative = inhibition” value is -27.6% (inactive). For the molecule `COc1ccc(C(=O)Nc2oc3ccc(Cl)cc3c(=O)c2-c2cc(OC)c(OC)c(OC)c2)cc1`, the “activity change, negative = inhibition” value is 0.542% (inactive). Still for that read-out and setting: to `CCNC(=O)NC(=O)CSc1nc(-c2ccco2)nc2ccccc12` belongs -20.4% (inactive); to `CCCNC(=S)NNC(=O)CCC`, 43.4% (inactive). As for `Cc1nn(-c2ccccc2)c(C)c1[C@@H]1C=C[C@@H](NC(=O)c2ccc3c(c2)OCO3)C1`, the “activity change, negative = inhibition” value is -20% [at 86.2 µM] (inactive).

With `Cc1ccccc1-c1cc(C(=O)NCCN2CCNC2=O)c2c(c1)N(C)CCO2`, the Potency is 39.8 µM (active). In the case of `O=C1c2cnc(-c3ccc(O)c(F)c3)nc2OCCN1Cc1ccccc1`, the Potency is 20 µM (active). For the molecule `CCn1ccc2cc(S(=O)(=O)N3CCC(C(=O)NCC4CCCO4)CC3)ccc21` (stereo not drawn), the “activity change, negative = inhibition” value is 24.8% (inactive). Still for that read-out and setting: to `CCc1noc(-c2cn(C3CCN(C(=O)C4(c5ccccc5)CC4)C3)nn2)n1` (stereo not drawn) belongs 15% (inactive); to `Cc1ccc(-n2nnnc2C2(Nc3ccccc3)CCCC2)cc1`, 14.5% (inactive). Regarding `O=C(Nc1cccc(C(F)(F)F)c1)O[C@@H]1CO[C@H]2[C@@H]1OC[C@@H]2Nc1nccc(-c2ccc3c(c2)OCO3)n1`, the Potency was 31.6 µM (active). Regarding `COc1ccc(N2C(=O)C(C)CS2(=O)=O)cc1S(=O)(=O)Nc1ccc(N2CCCC2)cc1` (stereo not drawn), the “activity change, negative = inhibition” value was -5.29% (inactive). The same measure, in the same setting: the result for `NC(=O)CN1CCC(NC(=O)c2cccc(F)c2)CC1` reads 8.54% (inactive); that for `CC(C)NC(=O)Nc1ccc(CNC(=O)C2(C#N)CCCC2)cc1`, -18.1% (inactive). In the case of `C=CCN(C)C(=O)[C@@H](C)C1CC[C@@]2(C)Cc3sc(NS(=O)(=O)c4ccc(Cl)cc4)nc3[C@@H](C)[C@@H]2[C@H]1O` (stereo partly drawn), the Potency is 28.2 µM (active). With `O=S(=O)(c1cccs1)N1CCn2cccc2C1c1ccccc1F` (stereo not drawn), the “activity change, negative = inhibition” value is -17.1% (inactive). On the same count and under the same terms, the result for `O=C(Nc1ccccc1Cc1ccccc1)c1cccc[n+]1[O-]` reads 11.7% (inactive); that for `CCn1ccnc1CN(C)C1CCCN(CCc2ccccc2)C1` (stereo not drawn), -0.558% (inactive); that for `O=C(NCc1ccc2c(c1)OCO2)c1noc(-c2ccc(F)cc2)n1`, 7.84% (inactive). In the case of `CNC(=O)c1sc(NCc2ccccc2OC)nc1C`, the “activity change, negative = inhibition” value is -25% (inactive). Consider `CCC1(C)CC(CC(=O)OC(C)CN(C)C)(c2ccccc2)CCO1` (stereo not drawn), for which the “activity change, negative = inhibition” value is 32.5% (inactive). The same measure, in the same setting: the result for `Cc1ccccc1CNC(=O)c1ccc2c(c1)CCCC2` reads 19% (inactive). Take `CNC(=O)[C@@H](Cc1ccccc1)N1CCC[C@H]1C(=O)N1CCC1`: the Potency was 28.2 µM (active).

On to `OCC#Cc1csc(CN2CCCC3(CCNCC3)CC2)c1`, for which the “activity change, negative = inhibition” value is 10.2% (inactive).
